# Assay results: paper PMC5540273 (PLoS ONE, 2017)
# Key:
# Settings in all cases: concentration: 1 μM,replicates: in singlicate; n = 1
# [1] = test system: T1, RSK4(Kin.Dom.1-N-terminal)
# T1 construct: gene RPS6KA6
# [2] = test system: T2, RSK4(Kin.Dom.2-C-terminal)
# T2 construct: gene RPS6KA6
# S6K1 = test system: S6K1
# SBK1 = test system: SBK1
# SGK2 = test system: SGK2
# SGK3 = test system: SGK3
# SGK = test system: SGK
# SIK2 = test system: SIK2
# SIK = test system: SIK
# SLK = test system: SLK
# SNARK = test system: T3, SNARK
# T3 construct: gene NUAK2
# SNRK = test system: SNRK
# SRC = test system: SRC
# SRMS = test system: SRMS
# SRPK1 = test system: SRPK1
# SRPK2 = test system: SRPK2
# SRPK3 = test system: SRPK3
# STK16 = test system: STK16
# STK33 = test system: STK33
# STK35 = test system: STK35
# 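Also: KINOMEscan kinase panel screen.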
Structure (SMILES),%Inh [1] [%],%Inh [2] [%],%Inh (S6K1) [%],%Inh (SBK1) [%],%Inh (SGK2) [%],%Inh (SGK3) [%],%Inh (SGK) [%],%Inh (SIK2) [%],%Inh (SIK) [%],%Inh (SLK) [%],%Inh (SNARK) [%],%Inh (SNRK) [%],%Inh (SRC) [%],%Inh (SRMS) [%],%Inh (SRPK1) [%],%Inh (SRPK2) [%],%Inh (SRPK3) [%],%Inh (STK16) [%],%Inh (STK33) [%],%Inh (STK35) [%]
O=C(Nc1cccc(Oc2ccc3nccn3n2)c1)Nc1cccc(C(F)(F)F)c1,0,0,0,0,8,8,0,16,17,0,0,0,0,0,0,0,14,9,21,0
CS(=O)(=O)Nc1ccc(-c2ccnc3[nH]ccc23)cc1 [GSK993273],27,60,37,55,13,12,24,39,9,49,40,0,0,0,77,0,75,81,5,15
Cn1cc(-c2cccc3c(N)c(C(N)=O)nnc23)cn1,22,3,22,19,45,64,78,17,24,0,9,11,0,24,45,11,39,11,27,8
Cc1ccc(C(=O)Nc2ccc(Oc3ccc4nc(NC(=O)C5CC5)cn4c3)c(F)c2)c(=O)n1-c1ccccc1,0,0,9,0,0,0,0,19,94.9,79,0,0,11,0,0,23,25,17,24,0
CC(C)c1nc(-c2cccc(NS(=O)(=O)c3ccccc3)c2)c(-c2ccnc(Nc3ccc4c(c3)CN(C)CC4)n2)s1 [GSK1649598],0,46,66,43,35,53,77,87,99.6,88,35,1,100,99.5,49,0,0,28,94.8,63
COc1cc2ncn(-c3cc(OCC4CCCCC4)c(C(N)=O)s3)c2cc1OC [GSK204559],3,20,0,22,0,9,0,0,4,80,15,0,21,0,84,0,31,4,12,30
C[C@@H]1CNc2c(sc3ccc4nc(-c5ccc(O)cc5)ccc4c23)C(=O)N1,80,8,6,32,8,24,20,16,20,0,85,2,0,0,0,0,24,30,78,9
Cc1ccc(Nc2ccnc(Nc3ccc4c(c3)CS(=O)(=O)C4)n2)cc1O.Cl [GW579362],0,35,1,55,0,9,0,60,58,99.2,52,6,99.9,87,99.2,18,83,98.5,89,22
c1ccc(Oc2ccc(Nc3ccnc4ccc(-c5ccccn5)cc34)cc2)cc1 [GW407034],4,14,2,60,0,0,0,0,0,10,0,0,17,94.9,0,0,17,0,0,31
CS(=O)c1ccc(-c2coc3ccc(-c4n[nH]c(=O)o4)cc23)cc1 (centres unmarked),6,27,3,85,12,15,31,11,2,9,21,10,22,0,0,1,0,52,0,9
CCCC(=O)Nc1n[nH]c2ncccc12 [SB-601436],0,0,0,2,17,10,7,0,0,0,0,0,0,4,16,0,10,3,0,0
COC(=O)c1cccc(NC(=O)NC2CCN(c3ccnc(NCc4ccc(F)cc4)n3)CC2)c1 [GSK1379860],0,0,0,32,0,0,0,0,5,2,0,0,0,0,61,0,0,0,0,0
COc1cc2nccc(Nc3ccc(Oc4ccccc4)cc3)c2cc1OC.Cl [GI261656],0,9,0,0,0,0,0,0,0,26,0,0,47,99.9,31,21,0,0,0,24
C[C@@H]1CCN(C(=O)N2CCCC2)C[C@@H]1N(C)c1ncnc2[nH]ccc12,18,31,2,19,3,27,0,6,11,21,61,18,0,0,8,3,14,0,0,0
O=C(Nc1cccc(C(F)(F)F)c1)c1cccc(Oc2ccc3nccn3n2)c1,23,22,2,35,15,14,9,0,0,10,0,1,17,0,3,0,4,7,22,8
O=c1[nH]cc(-c2ccc(O)cc2)c2sc(-c3ccncc3)cc12 [GSK1033723],0,15,0,9,0,2,0,0,0,1,8,0,0,0,21,5,0,22,0,0
NC(=O)c1ccc(-c2cc3ncnc(SCC(=O)O)c3s2)cc1,0,0,15,0,0,0,0,7,6,10,0,0,0,0,0,0,0,54,0,0
CC(=O)c1c(-c2ccncc2)[nH]c(-c2ccncc2)c1C [GW493036],0,4,6,10,11,9,0,0,0,0,0,0,0,0,24,16,0,28,0,0
C[C@@H]1CNc2c(sc3ccc4nc(-c5ccncc5)ccc4c23)C(=O)N1,38,21,0,30,0,18,0,0,5,1,53,11,1,0,23,0,31,13,60,0
